Over roughly 33,000 sequences, “E-score (dimensionless, -0.5 to 0.5)” has its median near -0.058; the highest 2% begin near 0.35. The list comes from a sample in which the highest values are over-represented; it also holds similar and randomly drawn sequences.
test system: MvaT; test: PBM 8-mer E-score (mean of HK and ME arrays) (E-score (dimensionless, -0.5 to 0.5)); higher = stronger relative binding preference
How it was run: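 Reported values are rank-based E-scores, taken as the mean of two universal arrays and parsed with a custom script. Each 8-mer score falls between -0.5 and 0.5. The arrays, ME and HK, were double-stranded 60-mers with a constant 25-mer primer region and a variable 35-mer region covering all 8-mers. They were probed, by an earlier protocol, with full-length P. aeruginosa MvaT carrying an N-terminal glutathione S-transferase fusion.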

Sequence | PBM 8-mer E-score
ATATAGAC | 0.224
ATAATAGC | 0.362
ATGATAAT | 0.292
CACAACCG | -0.028
ATTTTAAC | 0.307
ATAATTCA | 0.325
GCTATAAC | 0.13
TAGTCACA | 0.0578
ACTGAAAG | -0.0474
AATTAAGT | 0.395
ATATAGTG | 0.329
ATGCATGA | -0.142
AGAATTAT | 0.315
CACCCAGA | -0.158
CTTAATCA | 0.174
CCTAACCG | -0.115
CTCTATTA | 0.267
GCATTATA | 0.309
ATATGCCA | 0.181
ATTAATCC | 0.332
CAATATGC | 0.0377
GACTTCAA | 0.0947
TAGTAATA | 0.352
CTAATAGC | 0.0517
GCCAGAAC | -0.0482

Sequence | PBM 8-mer E-score
AGATTATC | 0.255
CCTATCTC | 0.0122
GGTATATA | 0.355
ACAATTAG | 0.315
AAAGACGT | 0.0386
CATATAAC | 0.415
AACTTTAC | 0.275
AAAGTTGT | 0.264
ACATGTAC | 0.243
AAAAAGTT | 0.357
CATATATG | 0.449
AGTATTTC | 0.207
ATATACAC | 0.336
ACAGTTAA | 0.299
ACACAGGC | -0.0277
AAATAACA | 0.336
CATGATAC | 0.111
AATCCCCG | -0.164
GCCCGCGA | -0.31
CATATTCG | 0.173
CATAAATA | 0.358
GAGGTAGC | -0.211
CGTCCTCA | -0.231
GAGGCACC | -0.229
CGAAATAC | 0.0434

Sequence | PBM 8-mer E-score
GAAACATA | 0.343
AATTATCT | 0.296
AAATACTC | 0.207
CTCTAATA | 0.364
ATGTTATG | 0.152
ATTTATTA | 0.434
GATATACA | 0.205
CGTTGACC | -0.113
AGTGGTAG | 0.00056
GATAATAC | 0.301
CAGTATAG | 0.0504
ACGATATA | 0.328
CTAGGCCA | -0.211
CTTCATTA | 0.338
CTCATATC | -0.0618
AAAACCGC | 0.058
GGGCTGAA | -0.257
ATTGCAAT | 0.27
GAACTTTA | 0.346
AAGAATAA | 0.368
AACCAGGC | -0.183
ACATTACC | 0.113
GTATTAGA | 0.267
ACACGTGT | -0.0859
AAAAATTT | 0.298

Sequence | PBM 8-mer E-score
CAAAGTTA | 0.265
GATATTAA | 0.438
CCTCACCC | -0.165
AAATCCCC | -0.192
CACCAGCC | -0.0802
AACATTAG | 0.234
AGGCACCT | -0.217
ATATATCG | 0.442
GAATATGA | 0.19
GATAACAA | 0.263
AGGGTACC | -0.343
GTGAGCTA | -0.209
TCCTGTCA | -0.158
CAATACTA | 0.172
AAATATGG | 0.278
ATAAGTAG | 0.341
ATGTATAC | 0.332
AAGTTACA | 0.264
ATACCCTC | -0.12
CTCATTTA | 0.172
AACATATC | 0.286
ATAGTTTA | 0.35
ATAAACTC | 0.269
ATTTAAGG | 0.101
AAGTTTAC | 0.157

Sequence | PBM 8-mer E-score
ATATCGAG | 0.208
GACGCGCA | -0.188
CCTAATTA | 0.358
AGAACTTG | 0.214
ATGATAAC | 0.178
ATATAGTA | 0.399
AACCTCCC | -0.253
ATTATAAA | 0.462
ATGATATC | 0.131
TAGTAAAA | 0.315
AATGTTAT | 0.372
GCCTCGTA | -0.109
AATAATGG | 0.372
GATAATGC | 0.151
CGTATTAG | 0.0961
CTGAAAAG | -0.0791
AACTTTCT | 0.22
CGGGACAG | -0.151
GAAAATTA | 0.304
AATTAGAT | 0.284
ACAACAAG | 0.138
ACTATTTC | 0.201
CACTTATA | 0.326
CGGTTATC | 0.0552
GACTTTGC | 0.127

Sequence | PBM 8-mer E-score
CTGTAATA | 0.36
AGTCATTA | 0.14
TATATGAA | 0.382
AACTTTAG | 0.211
AAGACAGC | 0.081
CGTTATAA | 0.39
ATTTATCC | 0.286
AAGAGCTT | -0.115
ACCGTAGA | -0.0538
CAAATTAG | 0.18
ACTTCTCC | 0.2
ATCCTGGA | 0.0568
CATTAATA | 0.369
AGAAAGGG | -0.151
CTAAGTTA | 0.352
AACATACT | 0.207
ACACCTCC | -0.0337
AATAAGGT | 0.224
AGGCCTAC | -0.133
AAATATGC | 0.305
AATACATA | 0.324
GTTTAACA | 0.281
AATAAAAT | 0.388
GAAGCAAC | -0.0872
CACATATA | 0.405

Sequence | PBM 8-mer E-score
CCCTTCGC | -0.248
CTCACCAC | -0.026
GACGACGA | 0.0375
AGTTAACA | 0.348
GGCACCCA | -0.148
GATTAAGA | 0.157
AAATATAA | 0.442
GAGGGTGC | -0.16
CAGTATTA | 0.289
GAATGGGC | -0.16
ATCCAGAA | 0.0751
CTTTTAAA | 0.361
AGGTCGCG | -0.202
AGTTAACG | 0.204
AAGATATA | 0.419
ATATTACG | 0.299
ATAGTAAT | 0.353
AAATACAA | 0.33
GTATATGA | 0.245
ATCTAATA | 0.321
CTCATATA | 0.324
ATATACTG | 0.322
CTTAATAC | 0.286
AAGTTAAC | 0.379
AGGGGAGA | -0.145

Sequence | PBM 8-mer E-score
CTTATTAA | 0.362
AAATATAC | 0.333
CTTATTGC | 0.178
CGCACCCC | -0.26
AAATTTTA | 0.35
CTTTGAAA | 0.141
TATCAATA | 0.365
ATAATTGG | 0.308
ACTAATTA | 0.45
CTTTAAAA | 0.287
CTAATATC | 0.299
ACTGATAA | 0.209
AAATAAAA | 0.419
AAGATTAT | 0.286
AACCTTAC | -0.0526
CATACTAA | 0.198
AGATCGCG | -0.153
GATTATTA | 0.391
ACAAATAG | 0.268
AGTATACT | 0.422
AAGCATAG | -0.033
AAATAGTT | 0.351
ACTTTAAG | 0.254
AAATCAGT | 0.111
AAATCAGC | 0.0494

Sequence | PBM 8-mer E-score
GTATTTTA | 0.37
GCTAATAA | 0.338
GCCCACGA | -0.205
AACGGACA | -0.037
ACGATTAT | 0.245
ATAAAAAC | 0.274
ATAAATAA | 0.442
ATAAAATC | 0.193
GAAGTTGA | 0.0448
AGACCAAG | -0.0618
CAGTAGCA | 0.0532
ACATATGA | 0.179
AATAAAAA | 0.415
AGGAGGAA | -0.174
AATTATGT | 0.366
GCTGCCCA | -0.142
TAGCTATA | 0.241
GCCCGCGC | -0.262
AGTTATGA | 0.319

Reference: the supplement of paper PMC4466236
